From PubChem BioAssay AID1259415 (National Center for Advancing Translational Sciences (NCATS), 2018) come the findings set out here.

Molecules are shown by their SMILES. Screen size: about 410,000 compounds; about 18,000 (4.4%) were called active. Inconclusive results (about 7%) are left out. Only a selection was taken, and actives are over-represented in it overall. Unmarked numbers belong to inactive results. Rule as the data show it: active = activity change below about -60%; inconclusive = no clear call, values can overlap the other calls; inactive = above about -39%.
% is scaled to controls: 0 for no effect and ±100 for the full control effect.

The nature of this test: qHTS Assay for inhibitors of the human cytomegalovirus (HCMV). To be noted: HFF cells, HCMV-luciferase reporter, 72 h; at 57.5 µM; hits give low values. The gist of the method: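 Two compound doses tested in HFFs infected with HCMV-luciferase, MOI 1 PFU/cell, 72 h at 37C. Lysate luminescence read with OneGlo; data normalized against buffer-only and 10uM Salinomycin inhibitor controls.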
`CN(c1ccccc1)c1nc(N)c([N+](=O)[O-])c(NCc2ccco2)n1`: the activity change, negative = inhibition was -22.9%.

For `Cc1ccc2oc3c(c(=O)c2c1)C(c1ccc(O)cc1)N(Cc1ccc2c(c1)OCO2)C3=O` (stereo unspecified), the activity change, negative = inhibition is -1.21%.

For the compound `Cc1cc2nn(-c3ccc(Cl)cc3)nc2cc1NC(=O)C(C)C`, the activity change, negative = inhibition was -64.3% (active).

On to `CCCOC(=O)c1[nH]c2c(c1C)C(=O)CC(c1cccs1)C2` (stereo unspecified), for which the activity change, negative = inhibition was -91.4% (active).

Consider `O=C(Nc1cccc(Cl)c1)c1csnn1`, for which the activity change, negative = inhibition is -2.8%.

With `Cc1cccc(Cn2c(=O)n(CCC(=O)NCCc3ccc(Cl)cc3)c(=O)c3sccc32)c1`, the activity change, negative = inhibition was -10.1%.

With `O=C1CN(C(=O)Nc2ccccc2C(F)(F)F)C(c2ccccc2)c2c(sc3c2CCCC3)N1` (stereo unspecified), the activity change, negative = inhibition was -16.6%.

Regarding `CCSc1nnc2c(n1)OC(c1ccc(OCC(=O)O)cc1)Nc1ccccc1-2` (stereo unspecified), the activity change, negative = inhibition is 33.3%.

For the compound `CCn1c(NCCc2ccc(OC)c(OC)c2)nc2c1c(=O)n(C)c(=O)n2C`, the activity change, negative = inhibition was -71.3% (active).

For the compound `COc1ccc2c(c1OC)C(=O)OC2Nc1nc(-c2ccccc2)cs1` (stereo unspecified), the activity change, negative = inhibition is -104% (active).

Take `O=C(NCCN1CCN(Cc2ccccc2)CC1)c1cc2c(=O)[nH]c3ccccc3c2s1`: the activity change, negative = inhibition was -8.01%.

As for `CCN(CC)c1cc(NC2CCCCC2)c2c3c(onc13)-c1ccccc1C2=O`, the activity change, negative = inhibition is -25.5%.

As to `CC(C)c1ccc(Nc2ncccc2C#N)cc1`, the activity change, negative = inhibition is 52.9%.

`COc1cc(OC)c(C2C=C(C(=O)O)Nc3ncnn32)cc1OC` (stereo unspecified): the activity change, negative = inhibition is 6.4%.

On to `Cc1cccc(N2CCN(C(=O)c3ccc(Nc4nc5ccccc5n5nnnc45)cc3)CC2)c1C`, for which the activity change, negative = inhibition was 9.29%.

On to `CCOC(=O)c1c(C)[nH]c(C)c1S(=O)(=O)NCC(=O)NCc1cccc(C)c1`, for which the activity change, negative = inhibition is -20.2%.

Turning to `CCCCn1c(N)c(N(CCC(C)C)C(=O)COC(=O)c2cccnc2OCC)c(=O)[nH]c1=O`, the activity change, negative = inhibition is -5.28%.

`Cc1cccc(NC(=O)Cn2cc(S(=O)(=O)Cc3ccccc3Cl)c3ccccc32)c1`: the activity change, negative = inhibition is 0%.

On to `COC(=O)c1c(C)oc2ccc(N(C(=O)Oc3ccccc3)S(=O)(=O)c3ccccc3)cc12`, for which the activity change, negative = inhibition is -63.7% (active).

On to `CCCCCc1c(Cc2ccccc2)ncn1CCc1ccccc1OC`, for which the activity change, negative = inhibition is -93.7% (active).

For the compound `Cc1cccc(NC(=O)c2ccc3nc(C(C)C)oc3c2)c1C`, the activity change, negative = inhibition is -5.74%.

Consider `Cc1cc(C)c(NC(=O)CSc2nc3ccncc3[nH]2)c(C)c1`, for which the activity change, negative = inhibition is -3.75%.

Turning to `CCOc1ccc(Nc2ncnc3scc(-c4ccc(OC)cc4)c23)cc1`, the activity change, negative = inhibition was -22.6%.

With `CCCCC(=O)OC1=CN(Cc2ccccc2)S(=O)(=O)c2ccccc21`, the activity change, negative = inhibition is -6.62%.

On to `CCC(=O)N1CCc2cc(Br)cc(S(=O)(=O)Nc3ccc(C)cc3C)c21`, for which the activity change, negative = inhibition is -2.54%.

For the compound `N#Cc1nc(/C=C/c2ccc(F)cc2)oc1NCc1ccc(F)cc1`, the activity change, negative = inhibition was -13.8%.

Take `NNc1cccc(C=Cc2ccccc2)cc1=O`: the activity change, negative = inhibition is 34%.

As for `COc1ccccc1CNS(=O)(=O)c1ccc(C)cc1`, the activity change, negative = inhibition was -4.42%.

Consider `CCOC(=O)CNC(=O)CSc1ccc2nnc(-c3cccnc3)n2n1`, for which the activity change, negative = inhibition was 49.6%.

On to `COc1ccc(/C=N/Nc2ccccc2C(=O)O)cc1`, for which the activity change, negative = inhibition is -64.5% (active).

As to `O=C(Cc1ccccc1Cl)N1CCOCC1`, the activity change, negative = inhibition is -27.3%.

Regarding `O=C(C[C@H]1C/C=C\C[C@@H](NC(=O)OCC2c3ccccc3-c3ccccc32)C(=O)O[C@@H](c2ccccc2)CNC1=O)N[C@H](CO)Cc1ccccc1`, the activity change, negative = inhibition was -86.9% (active).

For `CSc1ncnc2c1ncn2CCCNCC1CCCCC1`, the activity change, negative = inhibition was 8.49%.

For the compound `CCCCCn1c(=O)[nH]c2cc(C(=O)NCCN(C)CCCC)ccc2c1=O`, the activity change, negative = inhibition was -33.3%.

For `COc1ccc(C(F)(F)F)cc1NC(=O)c1sc2nc(-c3cccs3)ccc2c1N`, the activity change, negative = inhibition was 14.5%.

As to `Cn1c(=O)n(C)c(=O)n(CC(=O)N2CCCCC2)c1=O`, the activity change, negative = inhibition is 32.3%.

For the compound `COc1ccc(-c2ccc(=O)n(CC(=O)Nc3ccc(Br)cc3F)n2)cc1`, the activity change, negative = inhibition was -10.5%.

Consider `CC(=O)N1c2ccc(S(=O)(=O)N3CCCC(C(=O)Nc4cccc(F)c4)C3)cc2CC1C` (stereo unspecified), for which the activity change, negative = inhibition was -31.3%.

For the compound `CCn1ccnc1CN(C)C(=O)c1cc(COc2ccc(Cl)cc2OC)on1`, the activity change, negative = inhibition is 1.37%.

Turning to `COc1ccc(NC(=O)CC2COc3ccccc3O2)c(OC)c1` (stereo unspecified), the activity change, negative = inhibition is 9.76%.

For `CN1C(=O)c2ccccc2Sc2ccc(NC(=O)Cc3ccc(Cl)cc3)cc21`, the activity change, negative = inhibition is -23.7%.

As to `Cc1nc2ccccc2c(-c2ccccc2)c1C(=O)c1ccccc1`, the activity change, negative = inhibition was -104% (active).

Take `Cc1ccc2oc(C(=O)Nc3ccc(S(=O)(=O)N4CCCCCC4)cc3)cc(=O)c2c1`: the activity change, negative = inhibition is 5.06%.

As to `CN(C)c1cccc(C(=O)Nc2nc3ccc(S(=O)(=O)NC(C)(C)C)cc3s2)c1`, the activity change, negative = inhibition was -29.3%.

For `CCNC(=S)Nc1ccc2c(c1)c(=O)n(C)n2Cc1ccc(Cl)cc1`, the activity change, negative = inhibition is -4.48%.

`COc1ccc(Nc2ncnc3ccc(Br)cc23)c(OC)c1`: the activity change, negative = inhibition is -98.7% (active).

Regarding `O=C(CSc1nc(=O)n(Cc2cccnc2)c2c1CCC2)Nc1ccc(F)cc1F`, the activity change, negative = inhibition is -15.2%.

Take `CCN(CC)CCn1c(=S)[nH]c2ncccc2c1=O`: the activity change, negative = inhibition was -27.4%.

For the compound `Cn1c(=O)c2sccc2n2c(CCC(=O)NCc3ccccc3Cl)nnc12`, the activity change, negative = inhibition was 9.44%.

For `O=C(Cn1cc(C(=O)c2cccs2)c2ccccc21)NCc1cccs1`, the activity change, negative = inhibition was -5.26%.

As to `CC(NCC(=O)Nc1ccccc1C(=O)NC1CC1)c1ccccc1Cl` (stereo unspecified), the activity change, negative = inhibition was -103% (active).

As for `CCOC(=O)c1ccc(NC(=O)C2CCN(S(=O)(=O)c3ccc4c(c3)CCCC(=O)N4)CC2)cc1`, the activity change, negative = inhibition is -34.6%.

Regarding `COCCNC(=O)c1cc(-c2cccc(Cl)c2)on1`, the activity change, negative = inhibition is -70.5% (active).

On to `Cc1cccc(Nc2nc(C)nc(N)c2S(=O)(=O)c2ccccc2)c1`, for which the activity change, negative = inhibition was 0.44%.

As for `Cc1ccc(Sc2ccncc2S(N)(=O)=O)cc1`, the activity change, negative = inhibition was 55.9%.

As to `CCN(C(=O)CSc1cccc[n+]1[O-])c1ccccc1`, the activity change, negative = inhibition is -32.1%.
